From PubChem
GIRK2 act: Activators of human GIRK2-containing channels. P48051. HEK293 GIRK2/NPY4 cells, thallium flux fluorescence. activation (% efficacy), % for hits at 37.5 µM. 34,000 tested, under 10 active. AID 1259324;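 active means primary screen hit, no activity in plain HEK293 cells, and in GIRK2-only cells above 5% efficacy rising with concentration; inactive means the rest, including fluorescent compounds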;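 further: efficacy is normalized control-subtracted fluorescence 15 s after thallium addition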
AMPAR-TARP mod: modulates AMPAR-stargazin complexes; O88602+P19491; HEK293 GluA2+stargazin, membrane potential dye (FDSS), glutamate EC50; hits were called plate by plate, in both directions; AID 1259245; 40,000 compounds, 3.5% hits; calls only at 30 µM;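 active means any of four per-well response measures lying three or more SD from its plate-wide compound average, in either direction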
* hit, by the source's call; i = inactive; nt = no result given; + = active, no number. The entries come from a sample that favours hits as a whole.

SMILES | GIRK2 act | AMPAR-TARP mod
CCOC(=O)N1CCc2nc(NC(C)=O)sc2C1 | i | i
COc1ccc(Cl)cc1NC(=O)Cn1nc(C)c(C(C)=O)c1C | i | i
COc1ccccc1C1(C(=O)N2CCC(c3cccs3)CC2)CCOCC1 | i | +
CCOc1cc(C)ccc1S(=O)(=O)N1CCCCC1 | nt | i
COc1ccc(C(=O)NCC(c2ccc(F)cc2)N2CCOCC2)cc1 (stereo not given) | nt | i
COCC(=O)N1CCCc2ccc(NC(=O)NCCc3ccc(OC)cc3)cc21 | i | nt
O=S(=O)(Cc1ccc(F)cc1)NCCN1CCC(c2cccs2)CC1 | i | i
CCC(CC)C(=O)N1CCN(c2ncnc3c2nnn3-c2cccc(OC)c2)CC1 | nt | +
O=C(c1cccs1)N(CCCn1ccnc1)c1nc2ccccc2s1 | i | i
CCc1nnc(NS(=O)(=O)c2ccc(NC(=O)c3ccc([N+](=O)[O-])o3)cc2)s1 | nt | i
CSc1ncccc1C(=O)N1CCC(CNC(=O)C2(c3ccc(Cl)cc3)CCCC2)CC1 | i | +
Cc1cc(NC(=O)/C=C/c2ccccc2)on1 | i | nt
CC(C)(C)n1ncc2c(=O)n(NC(=O)/C=C/c3ccccc3)cnc21 | i | +
CCC(=O)Nc1ccc(N2CCCCC2=O)c(OC)c1 | nt | +
COc1cc(CN2CCC(COCc3ccccc3)CC2)cc(OC)c1 | i | +
CCC(C)NC(=O)c1cc2cccc(OC)c2oc1=O (stereo not given) | i | i
Cn1ccc(C(=O)N(CCN2CCOCC2)c2nc3ccccc3s2)n1 | i | +
Cn1c(=O)[nH]c(=O)c2c1nc(N1CCN(CC(N)=O)CC1)n2Cc1ccccc1 | nt | +
CC(C)(C)OC(=O)N1CCC(Cn2c(C(F)(F)F)nc3ccccc32)CC1 | i | +
COc1ccc(C2(CNS(C)(=O)=O)CCCC2)cc1 | i | i
COC(=O)c1sccc1S(=O)(=O)N1CCN(c2ccccc2F)CC1 | nt | +
O=C(Nc1nc(-c2ccncc2)cs1)C1CCCN(S(=O)(=O)c2cccs2)C1 (stereo not given) | nt | i
COc1ccc(N2CC(NC(=O)c3ccccc3C(F)(F)F)CC2=O)cc1 (stereo not given) | nt | +
COc1ccc(-c2ccc(C)c(NC(=O)c3ccccc3OC)c2)nn1 | i | +
Cc1cccc(-c2noc(Cn3ncn4nc(-c5ccc(F)cc5)cc4c3=O)n2)c1 | i | nt
SMILES | GIRK2 act | AMPAR-TARP mod
O=C(CN1C(=O)CCC1=O)N1CCN(Cc2nc3ccccc3[nH]2)CC1 | i | i
CCOC(=O)c1c(NC(=O)c2ccnn2C)sc2c1CCCC2 | i | nt
COCc1nc2ccccc2n1CC(O)COc1ccc(Cl)c(C)c1 (stereo not given) | i | i
COc1cc(C(=O)Nc2c(C(C)C)cccc2C(C)C)cc(OC)c1OC | i | +
CCOC(=O)CN1N=C(c2ccc(F)cc2)Cn2c1nc1c2c(=O)n(CC(=O)OCC)c(=O)n1C | nt | i
CS(=O)(=O)c1ccc(NC(=S)N2CCC(Cc3ccccc3)CC2)cc1 | i | i
CC(=O)N1CCN(c2oc(-c3ccccc3)nc2S(=O)(=O)c2ccccc2)CC1 | i | i
Cc1cc(NC(=O)COc2ccc(Cl)cc2)n(C2CCS(=O)(=O)C2)n1 (stereo not given) | nt | i
COc1ccc(OC)c(S(=O)(=O)Nc2ccc3c(c2)N(S(=O)(=O)c2cccs2)CCC3)c1 | i | +
Cc1ccc(Nc2cc(C)nc(Nc3ccc(NC(=O)c4ccc5c(c4)OCO5)cc3)n2)cc1 | nt | i
O=C(NCC1CCN(C(=O)c2cc3ccccc3o2)CC1)c1ccc(Cl)s1 | i | +
CCOC(=O)N1CCc2nc(NC(=O)C(C)(C)C)sc2C1 | i | i
COc1ccccc1-c1cnn2c(NCCCN3CCOCC3)cc(C)nc12 | i | i
COc1ccc2nc(-c3ccc(NC(=O)C(C)Oc4ccccc4F)cc3)cn2n1 (stereo not given) | i | i
COc1ccc(-c2cc(=O)n(CC(=O)NC(C)C)cn2)cc1 | i | nt
O=C(CN1CCN(C2c3ccccc3-c3ccccc32)CC1)Nc1cccc(F)c1 | nt | i
O=C(C1CC1)N1CCc2ccc(NS(=O)(=O)c3ccc4c(c3)OCCO4)cc21 | i | i
O=C(Nc1nc2ccc([N+](=O)[O-])cc2s1)c1ccc(S(=O)(=O)N2CCCCC2)cc1 | nt | i
Cc1ccc(S(=O)(=O)/C(C#N)=C/N2CCN(Cc3ccc4c(c3)OCO4)CC2)cc1C | i | i
COc1ccccc1N1CC(C)Cn2c1nc1c2c(=O)n(Cc2cccc(C)c2)c(=O)n1C (stereo not given) | nt | i
N#Cc1ccccc1Cn1cc(-c2nc(-c3cnccn3)no2)ccc1=O | i | +
CC(=O)N1CCN(c2ccnc3c2c(=O)n(Cc2ccc(Cl)cc2)c(=O)n3C)CC1 | nt | i
Cn1c(=O)c2cc(C(=O)NCCCN3CCOCC3)sc2n(C)c1=O | i | +
N#Cc1cccc(NC(=O)CSc2ncc(S(=O)(=O)c3cccs3)c(N)n2)c1 | i | i
Cn1c(=O)[nH]c(=O)c2c1nc(N1CCN(CC(N)=O)CC1)n2Cc1cccc(Cl)c1 | nt | i
SMILES | GIRK2 act | AMPAR-TARP mod
CC(C)(C)NC(=O)NCCc1ccsc1 | i | i
Cn1c(=O)c2c(SCC(N)=O)ccnc2n(C)c1=O | nt | +
COCCn1c(N)c(S(=O)(=O)c2ccc(Cl)cc2)c2nc3ccccc3nc21 | i | i
Brc1cccc(-c2nnc3sc(-c4cccnc4)nn23)c1 | i | +
CN(Cc1ccco1)S(=O)(=O)c1ccc(C(=O)Nc2cccc3ccccc23)cc1 | nt | i
COc1ccc(CC(=O)Nc2ccc(N3CCCCS3(=O)=O)cc2)cc1 | i | i
CC1CCCCN1C(=O)C(=O)c1c[nH]c2ccccc12 (stereo not given) | nt | i
COc1ccc(S(=O)(=O)Nc2ccc3c(c2)N(C(=O)C2CC2)CC3)cc1 | i | i
O=C(CSCc1ccccc1)N1CCN(Cc2nnnn2-c2ccc(F)c(F)c2)CC1 | i | +
CN(C)C(CNC(=O)c1ccc(C(C)(C)C)cc1)c1ccc(F)cc1 (stereo not given) | nt | i
Cc1cc(C)c(NC(=O)Cn2nc(-c3ccco3)c3sc(N4CCCCC4)nc3c2=O)c(C)c1 | i | i
Nc1nc2ccc(OC(F)(F)F)cc2s1 | i | +
CS(=O)(=O)N1CCCCC1C(=O)N(Cc1ccccc1)Cc1ccccc1 (stereo not given) | i | +
COc1ccccc1OCC(O)CN1CC(C)OC(C)C1 (stereo not given) | i | i
Cn1c(-c2ccccc2)nn(CCNC(=O)c2ccc(N3C(=O)CCC3=O)cc2)c1=O | i | i
CCOC(=O)CN1CCN(c2nc3c(c(=O)[nH]c(=O)n3C)n2CCc2ccccc2)CC1 | nt | +
O=C(CSc1nc(=O)n(CCO)c2c1CCCC2)N1CCc2ccccc21 | i | i
O=[N+]([O-])c1cccc(S(=O)(=O)NCC2COC3(CCCCC3)O2)c1 (stereo not given) | i | +
Cc1ccc(S(=O)(=O)/C(C#N)=C/N2CCN(Cc3ccccc3)CC2)cc1C | i | +
